According to the supplement of paper PMC13380429:

system: Vero E6 infected with SARS-CoV-2; test: SARS-CoV-2 infection rate relative to infected DMSO; higher = more infection, active = 60 or less; details: 24 h

SMILES | SARS-CoV-2 infection rate
CO/N=C(\C(=O)N[C@@H]1C(=O)N2C(C(=O)OCOC(=O)C(C)(C)C)=C(C)CS[C@H]12)c1csc(N)n1 [cefetamet-pivoxil] (10 µM) | 96.5% (inactive)
C=CCn1c(=O)c2cnc(Nc3ccc(N4CCN(C)CC4)cc3)nc2n1-c1cccc(C(C)(C)O)n1 (10 µM) | 96% (inactive)
Nc1ccc(S(=O)(=O)NC(=O)c2ccccc2)cc1 [sulfabenzamide] (10 µM) | 106% (inactive)
CCN(CC)C(=O)Nc1ccc(OCC(O)CNC(C)(C)C)c(C(C)=O)c1 (stereo not given) [celiprolol] (10 µM) | 96.5% (inactive)
CC(C)c1onc(-c2c(Cl)cccc2Cl)c1COc1ccc(/C=C/c2cccc(C(=O)O)c2)c(Cl)c1 (10 µM) | 96.5% (inactive)
